The term AC50 denotes the midpoint of the concentration-response curve, whichever way the signal moves.

Inconclusive results are not listed. Activity calls are given as the source filed them. The calls were made as follows, unless noted: active = hit-call score of the fitted dose curve at least 0.9, where 1 is the maximum; inconclusive = response in the unintended direction; inactive = score below 0.9.

In the first assay the target is Estrogen receptor (Homo sapiens) (UniProt P03372). Nature of the assay: CCTE_Deisenroth_AIME_96WELL_LUC_Active: CCTE's 96-well Estrogen Receptor Transactivation Assay with AIME metabolic competence (ERTA luciferase; metabolism positive), Deisenroth Lab (AID 2284023). In outline: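 Chemicals pre-incubated 2 h with alginate-immobilized phenobarbital/beta-naphthoflavone-induced male Sprague Dawley rat liver S9, then medium transferred to VM7Luc4E2 cells for 24 h luciferase read-out. 10-point series 0.002 - 200 uM; fitted relative to 17beta-estradiol.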
Estrogen receptor (Homo sapiens), sequence (P03372 whole entry, looked up): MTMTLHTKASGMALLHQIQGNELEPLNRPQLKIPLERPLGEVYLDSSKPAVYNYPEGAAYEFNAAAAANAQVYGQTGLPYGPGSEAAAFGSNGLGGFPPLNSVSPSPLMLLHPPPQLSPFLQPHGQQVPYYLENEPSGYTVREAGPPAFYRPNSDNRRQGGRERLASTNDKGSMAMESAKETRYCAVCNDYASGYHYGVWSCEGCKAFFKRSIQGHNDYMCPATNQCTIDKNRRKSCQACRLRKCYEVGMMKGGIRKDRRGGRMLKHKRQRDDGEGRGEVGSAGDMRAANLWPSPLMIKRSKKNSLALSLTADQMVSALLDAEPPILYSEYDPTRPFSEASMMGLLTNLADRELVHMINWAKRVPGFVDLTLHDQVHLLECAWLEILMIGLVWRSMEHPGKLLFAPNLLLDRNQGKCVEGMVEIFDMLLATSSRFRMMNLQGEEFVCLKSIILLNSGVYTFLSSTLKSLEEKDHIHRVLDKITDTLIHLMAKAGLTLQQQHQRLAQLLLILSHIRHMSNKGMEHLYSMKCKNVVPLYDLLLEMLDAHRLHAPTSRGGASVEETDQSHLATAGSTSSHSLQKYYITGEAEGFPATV
For the compound `C(#Cc1ccccc1)c1ccccc1`, the AC50 is 32.3 µM (active).

With `c1ccc([C@H]2O[C@H]2c2ccccc2)cc1`, the AC50 was 66.7 µM (active).

`c1ccc(CCCc2ccccc2)cc1`: the compound was classed as inactive.

With `C/C(=C\c1ccccc1)c1ccccc1`, the AC50 was 20.6 µM (active).

Take `O=C(C=Cc1ccccc1)c1ccccc1`: the AC50 was 31.9 µM (active).

With `Oc1ccccc1Cc1ccccc1`, the AC50 is 27.7 µM (active).

Regarding `COc1ccc(C=Cc2ccc(OC)cc2)cc1`, the result was inactive.

The target is the same in a further assay. Put plainly: CCTE_Deisenroth_AIME_96WELL_LUC_Inactive: CCTE's 96-well Estrogen Receptor Transactivation Assay without AIME metabolic competence (ERTA luciferase; metabolism negative), Deisenroth Lab (AID 2284025). In outline:
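VM7Luc4E2 breast cells, luciferase read 24 h after dosing with medium pre-incubated 2 h on alginate-water lids (metabolism negative). 10-point series 0.002–200 uM, single technical replicate, n≥4; fit relative to 17beta-estradiol.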
As for `C(#Cc1ccccc1)c1ccccc1`, the AC50 was 28.5 µM (active).

Take `c1ccc([C@H]2O[C@H]2c2ccccc2)cc1`: the AC50 is 72.1 µM (active).

On to `c1ccc(CCCc2ccccc2)cc1`, for which the AC50 is 37.4 µM (active).

Regarding `C/C(=C\c1ccccc1)c1ccccc1`, the AC50 is 37.2 µM (active).

For `O=C(C=Cc1ccccc1)c1ccccc1`, the AC50 was 28.2 µM (active).

`Oc1ccccc1Cc1ccccc1`: the AC50 is 27.7 µM (active).

`COc1ccc(C=Cc2ccc(OC)cc2)cc1`: the call was inactive.

Tested on in a further assay: not listed separately
Put plainly: CCTE_Deisenroth_AIME_96WELL_CTox_Active: Cytotoxicity Assessment (CTOX) in CCTE's 96-well Estrogen Receptor Transactivation Assay with AIME metabolic competence (metabolism positive), Deisenroth Lab (AID 2284028). A digest of the protocol: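 Chemicals (0.002–200 uM) were first incubated 2 h with alginate-immobilized phenobarbital/beta-naphthoflavone-induced male rat liver S9; conditioned medium then went onto VM7Luc4E2 cells for 24 h, with viability read by protease-substrate fluorescence, fitted bidirectionally.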
`c1ccc([C@H]2O[C@H]2c2ccccc2)cc1`: the result was inactive.

Regarding `c1ccc(CCCc2ccccc2)cc1`, the compound was called inactive.

For `CC/C(=C(\c1ccc(O)cc1)c1ccc(OCCN(C)C)cc1)c1ccccc1`, the AC50 was 57.8 µM (active).

On to `O=C(C=Cc1ccccc1)c1ccccc1`, for which the compound was classed as inactive.

As for `Oc1ccccc1Cc1ccccc1`, the AC50 was 162 µM (active).

Take `COc1ccc(C=Cc2ccc(OC)cc2)cc1`: the compound was called inactive.

Tested on in another assay: not listed separately
Put plainly: CCTE_Deisenroth_AIME_96WELL_CTox_Inactive: Cytotoxicity Assessment (CTOX) in CCTE's 96-well Estrogen Receptor Transactivation Assay without AIME metabolic competence (metabolism negative), Deisenroth Lab (AID 2284029). A digest of the protocol: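 Chemicals (0.002 - 200 uM, 10 points) incubated 2 h with alginate-water microspheres (no S9), then medium moved onto VM7Luc4E2 cells for 24 h. Viability by protease-substrate cleavage to fluorescent probe; bidirectional fitting.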
For the compound `c1ccc([C@H]2O[C@H]2c2ccccc2)cc1`, the call was inactive.

Consider `CC/C(=C(\c1ccc(O)cc1)c1ccc(OCCN(C)C)cc1)c1ccccc1`, for which the AC50 is 57.6 µM (active).

Consider `O=C(C=Cc1ccccc1)c1ccccc1`, for which the AC50 was 114 µM (active).

For `Oc1ccccc1Cc1ccccc1`, the AC50 is 175 µM (active).

For the compound `COc1ccc(C=Cc2ccc(OC)cc2)cc1`, the outcome was inactive.

Tested on in the next assay: not listed separately
Nature of the assay: CCTE_Shafer_MEA_dev_firing_rate_mean: CCTE's Neural Network Formation Assay for Mean Firing Rate, Shafer Lab (AID 2284031; active = hit-call score of the fitted dose curve at least 0.9, where 1 is the maximum; inactive = score below 0.9;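 as to AC50: curve fitted for loss of firing so AC50 reflects decreased mean firing rate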). A digest of the protocol: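 Primary rat cortical neurons on 48-well MEA plates, exposed from plating day 0 with dosing renewed on DIV 5 and 9. Mean well firing rate over active electrodes, recorded days 5, 7, 9, 12, summarised as trapezoidal AUC.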
With `Brc1cc(Br)c(Oc2cc(Br)c(Br)cc2Br)cc1Br`, the result was inactive.

As for `CC(C)O`, the call was inactive.

As for `F`, the outcome was inactive.

As for `CC(=O)N[C@@H](CC(=O)O)C(=O)O`, the compound was called inactive.

In the case of `CCCCCC=C(C)C(CC)CCO` (stereo not given), the call was inactive.

Consider `BrC1CC(Br)CC(Br)CC(Br)CC(Br)CC(Br)C1` (stereo not given), for which the AC50 was 8.92 µM (active).

For the compound `C[C@@H]1CC[C@@H](C(C)(C)O)[C@H](O)C1`, the result was inactive.

Regarding `CC(C)c1nn(C(=O)NC(C)(C)C)c(=O)n1N`, the compound was classed as inactive.

`[O]=[V]([OH])([OH])[OH]`: the compound was classed as inactive.

On to `CCc1ccccc1`, for which the call was inactive.

Consider `CN(C)CCCn1cc(C2=C(c3c[nH]c4ccccc34)C(=O)NC2=O)c2ccccc21`, for which the AC50 was 1.97 µM (active) [middle of 4 runs].

On to `CCCCCC(C)(CC)C(=O)NC` (stereo not given), for which the outcome was inactive.

As for `Cc1[nH]n(C)c(=O)c1C(=O)c1ccc(C(F)(F)F)cc1S(C)(=O)=O`, the result was inactive.

For the compound `CC(CNC(=S)[S-])NC(=S)[S-].[Zn+2]` (stereo not given), the AC50 is 6.97 µM (active).

For `C[C@@H]1CCO[C@H]2Cn3cc(C(=O)NCc4ccc(F)cc4F)c(=O)c(O)c3C(=O)N12`, the AC50 is 2.57 µM (active).

The values are drawn from PubChem BioAssay (EPA / NIEHS).
